High-throughput results deposited in PubChem BioAssay by several laboratories.
This is a sample that favours compounds with a hit; in the whole collection about 2.9% have one here.
Calb biofilm kill: kills Candida albicans biofilms; C. albicans biofilm + clotrimazole, Alamar Blue; inhibition, % at 6 µM; actives 0.14% (n = 85,000); AID 834;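 active = inhibition above 20%; inactive = inhibition below 20%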;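 also: preformed 24 hr biofilms exposed to compound for 48 hr; 0% = biofilm without compound and 100% = blank killed by clotrimazole plus chlorhexidine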
ERa SRC1 pot: ER-alpha (human) coactivator binding potentiation. P03372. TR-FRET ERalpha-LBD/SRC-Cy5 coactivator binding, 2 h; 100 = basal binding, no effect. actives 1.3% (n = 86,000). coactivator binding (% of control), % at 25.6 µM; in the data active = activity above about 200%;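 also: binding measured in presence of low estradiol as agonist stimulus; 0% = peptide alone without receptor and 100% = receptor with peptide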
Smad3 inh: Smad3 (human) transcription factor binding inhibition | AID 630 | actives 0.29% (n = 88,000) | inhibition, % at 25 µM | TR-FRET Smad3/Dy647-FoxH1 peptide binding, europium anti-His | P84022;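 active = compounds that reduce the energy-transfer binding signal between the protein and its labelled peptide by more than half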;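 also: 0% = Smad3 plus labelled peptide maximal FRET and 100% = peptide-only background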
ERb coact inh: ER-beta (human) coactivator binding inhibition. Q92731. TR-FRET ER-beta LBD / SRC1-Cy5 peptide binding; receptor agonist-loaded with 1 µM estradiol. inhibition, % at 25.6 µM. actives 1.3% (n = 86,000);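 active = compounds whose percent inhibition of the receptor-coactivator binding signal exceeds about 50% in the single-dose screen, limit read from the data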;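 also: 0% = receptor plus peptide wells without compound and 100% = peptide-only wells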
Target sequence (Q92731 whole entry, looked up, the tested form may be a part): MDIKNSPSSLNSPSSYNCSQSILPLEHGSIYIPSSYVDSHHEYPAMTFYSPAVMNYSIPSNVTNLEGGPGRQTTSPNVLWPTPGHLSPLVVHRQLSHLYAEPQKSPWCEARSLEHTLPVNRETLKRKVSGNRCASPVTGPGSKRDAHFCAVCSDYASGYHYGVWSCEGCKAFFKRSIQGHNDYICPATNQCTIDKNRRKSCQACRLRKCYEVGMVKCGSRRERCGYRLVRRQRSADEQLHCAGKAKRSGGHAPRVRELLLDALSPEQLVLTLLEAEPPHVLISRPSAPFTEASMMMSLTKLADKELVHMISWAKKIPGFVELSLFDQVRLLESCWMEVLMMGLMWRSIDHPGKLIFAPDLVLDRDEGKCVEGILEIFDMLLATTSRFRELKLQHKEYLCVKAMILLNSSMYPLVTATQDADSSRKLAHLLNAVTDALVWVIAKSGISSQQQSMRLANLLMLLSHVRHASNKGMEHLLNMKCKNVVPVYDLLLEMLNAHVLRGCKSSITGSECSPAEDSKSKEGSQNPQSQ
HePTP inhibitor: inhibitors of human HePTP phosphatase. P35236. recombinant HePTP phosphatase activity, OD absorbance. inhibition, % at 20 µM. actives 0.64% (n = 110,000); in the data active = inhibition above about 50%;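 also: plate controls were vehicle for no effect and reference inhibitor for full effect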
ERa coact inh: ER-alpha (human) coactivator binding inhibition; actives 1.7% (n = 86,000); TR-FRET ER-alpha LBD / SRC-1 peptide, estradiol-bound; inhibition, % at 25.6 µM; in the data active = inhibition above about 50%;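 also: 0% = receptor plus peptide control and 100% = peptide only without receptor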
The depositor's hits bear a star; ! = not confirmed by another sample; [ ] = remark or other dose.

O=C(Nc1nc(-c2cc3ccccc3oc2=O)cs1)c1ccc(Br)o1 was read as Calb biofilm kill -1, ERa SRC1 pot 224*[fluorescence artefact?], Smad3 inh -14, ERb coact inh 27 and ERa coact inh 38.
COC(=O)CSc1nc2cc3c(cc2cc1C#N)OCO3 was read as ERa SRC1 pot 284*[fluorescence artefact?], Smad3 inh 35, ERb coact inh 16, HePTP inhibitor 7 and ERa coact inh 30.
`CCOC(=O)CSc1nc2cc(OC)ccc2cc1C#N` gave Calb biofilm kill 6, ERa SRC1 pot 347*[fluorescence artefact?], Smad3 inh 15, ERb coact inh 38, HePTP inhibitor -4 and ERa coact inh 13.
For O=C(Nc1nc(-c2ccc(Br)cc2)cs1)c1cc2ccccc2o1 the results were HePTP inhibitor 1.
O=C(CSc1n[nH]c(-c2ccc(S(=O)(=O)N3CCCCC3)cc2)n1)Nc1nccs1 was read as Calb biofilm kill -2, ERa SRC1 pot 136, Smad3 inh 0, ERb coact inh 21, HePTP inhibitor 8 and ERa coact inh 50*.
`Cc1conc1NC(c1cccs1)c1ccc2cccnc2c1O` (stereo not drawn) gave Calb biofilm kill 16, ERa SRC1 pot 66, Smad3 inh 0, ERb coact inh 46, HePTP inhibitor 11 and ERa coact inh 57*[fluorescence artefact?].
Ic1ccc(OCCCCN2CCOCC2)cc1 was read as HePTP inhibitor 4.
For Cc1ccc(Nc2nnc(SCC(=O)NCc3ccco3)s2)cc1 the results were Calb biofilm kill 2, ERa SRC1 pot 74, Smad3 inh 7, ERb coact inh 49, HePTP inhibitor 6 and ERa coact inh 68*.
Screening O=C(Nc1nnc(-c2ccco2)s1)C1CCN(S(=O)(=O)c2ccc(Cl)cc2)CC1 returned Calb biofilm kill 6, ERa SRC1 pot 410*[fluorescence artefact?], Smad3 inh 0, ERb coact inh 8, HePTP inhibitor -6 and ERa coact inh 11.
Screening COc1ccc(S(=O)(=O)N2CCN(Cc3ccccc3)CC2)cc1 returned Calb biofilm kill -5, ERa SRC1 pot 109, Smad3 inh 2, ERb coact inh -6, HePTP inhibitor -3 and ERa coact inh 1.
`COc1ccccc1/C=c1\sc2nc(-c3cccs3)nn2c1=O` gave Calb biofilm kill 8, ERa SRC1 pot 76, Smad3 inh -2, ERb coact inh 17, HePTP inhibitor 2 and ERa coact inh 3.
CCCC1=C(C(=O)OCC)C(c2ccccc2Cl)NC(=O)N1 (stereo not drawn) was read as HePTP inhibitor 1.
C/C(N[O-])=C(\C)[N+]([O-])=[Co].CC(=N\[O-])/C(C)=N/[O-].C[CH-][C@@H](C)O.c1ccncc1 was read as Smad3 inh 66*.
Cc1noc(C)c1COc1ccc(C(=O)OCC(=O)N2CC(=O)Nc3ccccc32)cc1 was read as Calb biofilm kill -7, ERa SRC1 pot 101, Smad3 inh -8, ERb coact inh -11 and ERa coact inh -6.
N/C(=N\c1nc2ccccc2s1)NC(=O)c1ccccc1 was read as HePTP inhibitor -6.
For Cc1cc(C(=O)N2CCN(c3ccc(Cl)cc3)CC2)ccc1[N+](=O)[O-] the results were HePTP inhibitor -4.
`CCOC(=O)C1=C(O)/C(=C/c2cccnc2)SC1=Nc1cccc(Cl)c1` gave HePTP inhibitor -17.
For COc1cc(/C=C2\N=C(c3ccccc3Cl)OC2=O)ccc1OC(=O)c1ccccc1Cl the results were HePTP inhibitor 11.
N#Cc1c2n(c(=S)n(-c3ccccn3)c1=O)CCCCC2 was read as Calb biofilm kill 8, ERa SRC1 pot 79, Smad3 inh 3, ERb coact inh 52*[fluorescence artefact?], HePTP inhibitor -9 and ERa coact inh 14.
Screening COc1cc2c3nnc(-c4ccc(F)cc4)c-3cn(Cc3ccc(F)cc3)c2cc1OC returned Calb biofilm kill 14, ERa SRC1 pot 481*[fluorescence artefact?], Smad3 inh -12, ERb coact inh 32 and ERa coact inh 24.
O=C(NC1CCCCC1)C1CC2c3ccccc3C1c1ccccc12 (stereo not drawn) was read as HePTP inhibitor -13.
COc1cccc(C2CC(c3ccccc3OC)n3ncnc3N2)c1 (stereo not drawn) was read as Calb biofilm kill 9, ERa SRC1 pot 595*[fluorescence artefact?], Smad3 inh 0, ERb coact inh -2, HePTP inhibitor 3 and ERa coact inh -1.
